{
  "source": "ChEMBL document CHEMBL1157539",
  "about": "“Thousands of chemical starting points for antimalarial lead identification” (Nature, 2010)",
  "assay_type_in_all_cases": "functional",
  "key": {"[1]": {"test_system": "Plasmodium falciparum", "assay": "GSK_TCMDC: Inhibition of Plasmodium falciparum 3D7 in whole red blood cells, using parasite LDH activity as an index of growth. Test compounds present at 2uM"}, "[2]": {"test_system": "Plasmodium falciparum", "assay": "GSK_TCMDC: Inhibition of Plasmodium falciparum Dd2 in whole red blood cells, using parasite LDH activity as an index of growth. Test compounds present at 2uM"}, "[3]": {"test_system": "HepG2", "assay": "GSK_TCMDC: Percent inhibition of human HepG2 cell line. Test compounds present at 10uM."}},
  "data": [
    {"smiles": "COc1ccc2ncc(F)c(CCN3CC[C@@H](CNCc4ccc5c(c4C)OCCO5)C3)c2n1.Cl", "values": [
      {"measurement": "Inhibition", "setting": "[1]", "result": 94, "unit": "%"},
      {"measurement": "Inhibition", "setting": "[2]", "result": 11, "unit": "%"},
      {"measurement": "Inhibition", "setting": "[3]", "result": 17, "unit": "%"}
    ]},
    {"smiles": "CCOC(=O)CN1Cc2cc(NCc3ccc4ccc5nc(C)[nH]c(=O)c5c4c3)ccc2C1=O", "values": [
      {"measurement": "Inhibition", "setting": "[1]", "result": 84, "unit": "%"},
      {"measurement": "Inhibition", "setting": "[2]", "result": 91, "unit": "%"},
      {"measurement": "Inhibition", "setting": "[3]", "result": 40, "unit": "%"}
    ]},
    {"smiles": "NC(=O)C1CCN(Cc2ccc(-c3ccc(-c4nc5cc(C(F)(F)F)ccc5[nH]4)s3)cc2)CC1.O=C(O)C(F)(F)F", "values": [
      {"measurement": "Inhibition", "setting": "[1]", "result": 99, "unit": "%"},
      {"measurement": "Inhibition", "setting": "[2]", "result": 91, "unit": "%"},
      {"measurement": "Inhibition", "setting": "[3]", "result": 22, "unit": "%"}
    ]},
    {"smiles": "Clc1ccc(-c2ccc(C=NNc3nc(=Nc4ccccc4)[nH]c(=Nc4ccccc4)[nH]3)o2)cc1Cl", "values": [
      {"measurement": "Inhibition", "setting": "[1]", "result": 97, "unit": "%"},
      {"measurement": "Inhibition", "setting": "[2]", "result": 75, "unit": "%"},
      {"measurement": "Inhibition", "setting": "[3]", "result": 1, "unit": "%"}
    ]},
    {"smiles": "COc1cccc(Nc2nc(C)cc(NCc3ccc(-c4c(C)noc4C)cc3)n2)c1", "values": [
      {"measurement": "Inhibition", "setting": "[1]", "result": 98, "unit": "%"},
      {"measurement": "Inhibition", "setting": "[2]", "result": 42, "unit": "%"},
      {"measurement": "Inhibition", "setting": "[3]", "result": 33, "unit": "%"}
    ]},
    {"smiles": "OC(c1ccccc1)C1CN(CCc2ccccc2)CCC1(O)c1ccccc1", "note": "(stereo unspecified)", "values": [
      {"measurement": "Inhibition", "setting": "[1]", "result": 97, "unit": "%"},
      {"measurement": "Inhibition", "setting": "[2]", "result": 92, "unit": "%"},
      {"measurement": "Inhibition", "setting": "[3]", "result": 0, "unit": "%"}
    ]},
    {"smiles": "COc1c(C2CCN(CCCCNC(=O)c3oc(-c4ccc(Cl)cc4)cc3CO)CC2)ccc2c1CCCC2", "values": [
      {"measurement": "Inhibition", "setting": "[1]", "result": 100, "unit": "%"},
      {"measurement": "Inhibition", "setting": "[2]", "result": 95, "unit": "%"},
      {"measurement": "Inhibition", "setting": "[3]", "result": 80, "unit": "%"}
    ]},
    {"smiles": "CC(NC(=O)c1ccc(O)c(-c2ccc(Cl)c(Cl)c2)c1)C(=O)NCCN1CCOCC1", "note": "(stereo unspecified)", "values": [
      {"measurement": "Inhibition", "setting": "[1]", "result": 87, "unit": "%"},
      {"measurement": "Inhibition", "setting": "[2]", "result": 7, "unit": "%"},
      {"measurement": "Inhibition", "setting": "[3]", "result": 2, "unit": "%"}
    ]},
    {"smiles": "N#Cc1ccc(-c2ccc(C(=O)NCCCCN3CCC(c4ccc5c(c4OCC(N)=O)CCCC5)CC3)cc2)cc1", "values": [
      {"measurement": "Inhibition", "setting": "[1]", "result": 87, "unit": "%"},
      {"measurement": "Inhibition", "setting": "[2]", "result": 23, "unit": "%"},
      {"measurement": "Inhibition", "setting": "[3]", "result": 21, "unit": "%"}
    ]},
    {"smiles": "Cc1ccccc1Nc1nc(NCc2ccccc2)nc2ccccc12", "values": [
      {"measurement": "Inhibition", "setting": "[1]", "result": 88, "unit": "%"},
      {"measurement": "Inhibition", "setting": "[2]", "result": 35, "unit": "%"},
      {"measurement": "Inhibition", "setting": "[3]", "result": 39, "unit": "%"}
    ]},
    {"smiles": "CCCCC([C@@H](Cc1ccc2ccccc2c1)C(=O)N[C@H](C(=O)NC)C(C)(C)C)N(O)C=O", "note": "(stereo partly specified)", "values": [
      {"measurement": "Inhibition", "setting": "[1]", "result": 100, "unit": "%"},
      {"measurement": "Inhibition", "setting": "[2]", "result": 97, "unit": "%"},
      {"measurement": "Inhibition", "setting": "[3]", "result": 0, "unit": "%"}
    ]},
    {"smiles": "CN(c1ccc2c(c1)nc(NCc1ccccc1)n2C)c1ccnc(Nc2ccc(CS(C)(=O)=O)cc2)n1.Cl", "values": [
      {"measurement": "Inhibition", "setting": "[1]", "result": 94, "unit": "%"},
      {"measurement": "Inhibition", "setting": "[2]", "result": 69, "unit": "%"},
      {"measurement": "Inhibition", "setting": "[3]", "result": 61, "unit": "%"}
    ]},
    {"smiles": "CC(=O)c1ccc(NC(=O)Nc2ccc(N(C)c3ccnc(NC4CC4)n3)cc2)cc1", "values": [
      {"measurement": "Inhibition", "setting": "[1]", "result": 100, "unit": "%"},
      {"measurement": "Inhibition", "setting": "[2]", "result": 60, "unit": "%"},
      {"measurement": "Inhibition", "setting": "[3]", "result": 59, "unit": "%"}
    ]},
    {"smiles": "COc1cc2ccccc2cc1OCCCN1CCN(CC(c2ccc(F)cc2)N2CCN(C(C)C)CC2)CC1.Cl", "note": "(stereo unspecified)", "values": [
      {"measurement": "Inhibition", "setting": "[1]", "result": 100, "unit": "%"},
      {"measurement": "Inhibition", "setting": "[2]", "result": 92, "unit": "%"},
      {"measurement": "Inhibition", "setting": "[3]", "result": 72, "unit": "%"}
    ]},
    {"smiles": "Cc1cccc2nc(-c3ccc(-c4ccc(CN5CCCCC5)cc4)s3)[nH]c12.O=C(O)C(F)(F)F", "values": [
      {"measurement": "Inhibition", "setting": "[1]", "result": 99, "unit": "%"},
      {"measurement": "Inhibition", "setting": "[2]", "result": 87, "unit": "%"},
      {"measurement": "Inhibition", "setting": "[3]", "result": 16, "unit": "%"}
    ]},
    {"smiles": "O=C(NCC1CCC(C(=O)NCCN2CCCCC2)CC1)c1ccc(O)c(-c2ccc(Cl)c(Cl)c2)c1", "note": "(stereo unspecified)", "values": [
      {"measurement": "Inhibition", "setting": "[1]", "result": 91, "unit": "%"},
      {"measurement": "Inhibition", "setting": "[2]", "result": 22, "unit": "%"},
      {"measurement": "Inhibition", "setting": "[3]", "result": 0, "unit": "%"}
    ]},
    {"smiles": "Clc1ccc(Nc2nc(NCc3ccccc3)nc(N/N=C/c3ccccn3)n2)cc1", "values": [
      {"measurement": "Inhibition", "setting": "[1]", "result": 99, "unit": "%"},
      {"measurement": "Inhibition", "setting": "[2]", "result": 91, "unit": "%"},
      {"measurement": "Inhibition", "setting": "[3]", "result": 41, "unit": "%"}
    ]},
    {"smiles": "FC(F)(F)c1ccc2[nH]ccc(=NN=Cc3cccc(Cl)c3)c2c1", "values": [
      {"measurement": "Inhibition", "setting": "[1]", "result": 97, "unit": "%"},
      {"measurement": "Inhibition", "setting": "[2]", "result": 2, "unit": "%"},
      {"measurement": "Inhibition", "setting": "[3]", "result": 0, "unit": "%"}
    ]},
    {"smiles": "CCc1nn2c(Nc3ccncc3)cc(C)nc2c1-c1ccccc1", "values": [
      {"measurement": "Inhibition", "setting": "[1]", "result": 100, "unit": "%"},
      {"measurement": "Inhibition", "setting": "[2]", "result": 98, "unit": "%"},
      {"measurement": "Inhibition", "setting": "[3]", "result": 4, "unit": "%"}
    ]},
    {"smiles": "CCC(C)NC(=O)Nc1cccc(-c2cccc(-c3nc4cccc(C)c4[nH]3)c2)c1", "note": "(stereo unspecified)", "values": [
      {"measurement": "Inhibition", "setting": "[1]", "result": 100, "unit": "%"},
      {"measurement": "Inhibition", "setting": "[2]", "result": 27, "unit": "%"},
      {"measurement": "Inhibition", "setting": "[3]", "result": 3, "unit": "%"}
    ]},
    {"smiles": "Cc1ccc2sc(N3CCN(C(=O)c4ccc([N+](=O)[O-])o4)CC3)nc2c1C", "values": [
      {"measurement": "Inhibition", "setting": "[1]", "result": 90, "unit": "%"},
      {"measurement": "Inhibition", "setting": "[2]", "result": 86, "unit": "%"},
      {"measurement": "Inhibition", "setting": "[3]", "result": 0, "unit": "%"}
    ]},
    {"smiles": "O=C(O)C(F)(F)F.O=S(=O)(NCCN1CCCC1)c1ccc(-c2ccc(CNCc3ccsc3)cc2)cc1", "values": [
      {"measurement": "Inhibition", "setting": "[1]", "result": 95, "unit": "%"},
      {"measurement": "Inhibition", "setting": "[2]", "result": 36, "unit": "%"},
      {"measurement": "Inhibition", "setting": "[3]", "result": 44, "unit": "%"}
    ]},
    {"smiles": "Cc1cc(C)c(NC(=O)N2CCCN(CCCCCNC(=O)/C=C/c3ccc(Cl)c(Cl)c3)CC2)c(C)c1", "values": [
      {"measurement": "Inhibition", "setting": "[1]", "result": 91, "unit": "%"},
      {"measurement": "Inhibition", "setting": "[2]", "result": 0, "unit": "%"},
      {"measurement": "Inhibition", "setting": "[3]", "result": 12, "unit": "%"}
    ]},
    {"smiles": "O=C(/C=C/c1ccc(Cl)cc1)NCCCCCN1CCN(C(=O)C=Cc2ccc(Cl)c(Cl)c2)CC1.O=C(O)C(F)(F)F", "values": [
      {"measurement": "Inhibition", "setting": "[1]", "result": 92, "unit": "%"},
      {"measurement": "Inhibition", "setting": "[2]", "result": 0, "unit": "%"},
      {"measurement": "Inhibition", "setting": "[3]", "result": 30, "unit": "%"}
    ]},
    {"smiles": "NS(=O)(=O)c1ccc(CNC(=O)c2cnc3c(O)cccc3c2Nc2cccc(NC(=O)c3ccc(Cl)c(Cl)c3)c2)cc1.O=C(O)C(F)(F)F", "values": [
      {"measurement": "Inhibition", "setting": "[1]", "result": 97, "unit": "%"},
      {"measurement": "Inhibition", "setting": "[2]", "result": 35, "unit": "%"},
      {"measurement": "Inhibition", "setting": "[3]", "result": 56, "unit": "%"}
    ]},
    {"smiles": "Cc1ccc(-c2ccc3c(c2)C=C(C(=O)NC2CCN(CCNC(=O)c4cccc(C(F)(F)F)c4)CC2)CCC3)cc1.O=C(O)C(F)(F)F", "values": [
      {"measurement": "Inhibition", "setting": "[1]", "result": 100, "unit": "%"},
      {"measurement": "Inhibition", "setting": "[2]", "result": 56, "unit": "%"},
      {"measurement": "Inhibition", "setting": "[3]", "result": 25, "unit": "%"}
    ]},
    {"smiles": "Cc1noc(C)c1-c1ccc2c(Nc3ccc(Cl)cc3)c(C(N)=O)cnc2c1.Cl", "values": [
      {"measurement": "Inhibition", "setting": "[1]", "result": 94, "unit": "%"},
      {"measurement": "Inhibition", "setting": "[2]", "result": 67, "unit": "%"},
      {"measurement": "Inhibition", "setting": "[3]", "result": 9, "unit": "%"}
    ]}
  ]
}
